# From PubChem BioAssay AID686978 (National Center for Advancing Translational Sciences (NCATS), 2013)
# “And” between values parts separate entries of the source, which are not always exact repeats. Identical values can stand only once. The whole screen tested about 420,000 compounds, of which about 64,000 (15%) were called active. Roughly 27% stayed inconclusive and do not appear here. Not all results are given here. Unmarked numbers belong to inactive results. Calls follow the shape of the dose curve; as a rule, active = well fitted inhibition curve with a large enough effect; inconclusive = small, poorly fitted or top-dose-only effect; inactive = flat fitted curve, though single readings scatter.
# Experiment: qHTS for Inhibitors of human tyrosyl-DNA phosphodiesterase 1 (TDP1): qHTS in cells in absence of CPT; also: nearly all actives have a fitted effect of over 55% in size
# Conditions: DT40 Tdp1-/- hTDP1 cells, no CPT, ATP luminescence, 48 h; activity change, negative = growth inhibition: at 46.2 µM (top of the series)
# Method in brief: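 Compound effects on proliferation are scored in DT40 Tdp1-/-;hTDP1 cells in the absence of CPT. ATP levels (CellTiter-Glo luminescence) are recorded after a ≥48 hr, 37 °C incubation.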
# % is scaled to controls: 0 for no effect and ±100 for the full control effect; potency is read from the fitted curve at half-maximal effect.
Structure (SMILES),"activity change, negative = growth inhibition [%]",Potency
CSc1ccc(CNCCN2CCOCC2)cc1,-16.9,–
CCC(CC)C(=O)Nc1cc(C(=O)OC)cc(C(=O)OC)c1,-12.8,–
Cc1ccc(C(=O)Cn2cccn2)cc1,-9.49,–
N#CC(=C1CCCC1)c1nc(-c2ccc(Cl)cc2)cs1,-27.4,–
CC1(C)C(=O)C2(CCCCC2)C(=O)OC1c1cccs1 (stereo not given),-15.1,–
Cn1nc(C(F)(F)F)c2cc(C(=O)N3CCOCC3)sc21,-9.2,–
CSc1ccc(CCNC(=O)C2CCN(c3nnc(-n4cccc4)s3)CC2)cc1,-17,–
COc1ccc(C(=O)OCC(=O)N2CC(=O)Nc3ccccc32)cc1Br,-13.8,–
Cn1cc(CCC(=O)NCc2ccc3c(c2)OCO3)c2ccccc21,-20.7,–
CNC(=O)c1ccc2nc(NC(C)=O)sc2c1,-18.8,–
COc1ccccc1OCc1ccc(C(=O)N2CCN(C)CC2)o1,6.37,–
CC(C)(C)n1nc2c(c1NC(=O)c1ccc(S(=O)(=O)N3CCCC3)cc1)CS(=O)C2 (stereo not given),-21.6,–
COc1cccc(CNC(=O)CCN2C(=S)NC(C)(C)CC2C)c1 (stereo not given),12.4,–
CCCc1nc2ccccc2n1C(C)C(=O)NC(C)(C)C (stereo not given),-7.62,–
O=C(O)CCCCc1nc2ccccc2s1,9.54,–
CCCS(=O)(=O)C(=C1Nc2ccccc2N1)S(=O)(=O)CCC,–,inactive
Cc1ccc(C(=O)COc2cccc(NC(=O)c3ccco3)c2)cc1,–,20.6 µM (active)
CCCCOc1ccc(CON(C(C)=O)C(C)=O)cc1Cl,20.8,–
COc1ccc(S(=O)(=O)N2CCC(C(=O)OCC(=O)c3ccccc3)CC2)cc1[N+](=O)[O-],-10.2,–
Cc1nn(C)cc1S(=O)(=O)N1CCN(c2ccc(F)cc2)CC1,8.4,–
O=C(Cc1ccccc1)N1N=C(c2ccncc2)CC1(O)C(F)(F)F (stereo not given),-21.2,–
CCc1ccc(C(=O)OCC(=O)NCC(F)(F)F)cc1,0.093,–

Structure (SMILES),"activity change, negative = growth inhibition [%]",Potency
Cc1ccc(NC(=O)C2CCCN2S(=O)(=O)c2cccc3cccnc23)c(C)c1 (stereo not given),–,18.4 µM (active) and 16.4 µM (active)
N[C@@H](C(=O)O)c1ccc(P(=O)(O)O)cc1,-0.85,–
COc1ccccc1NC(=O)CCC(=O)N1CC(C)Oc2ccc(C)cc21 (stereo not given),–,16.4 µM (active)
CC(C)c1ccc(OCC(O)CN2CCN(c3ccccn3)CC2)cc1 (stereo not given),–,10.3 µM (active)
Cc1ccccc1CSc1nnc(Cn2c(=O)sc3ccccc32)n1C,-17.7,–
COc1ccc(NC2CC(=O)N(C)C2=O)cc1 (stereo not given),-6.54,–
O=C(NCCN1CCOCC1)/C(=C/c1ccc(F)cc1)NC(=O)c1ccccc1,-11.9,–
CCOc1ccc(NC(=O)C2CCN(C(=O)N3CCOc4ccccc43)CC2)cc1,–,20.6 µM (active)
Nc1nc(SCC(=O)NCCN2CCOCC2)nc2sc3c(c12)CCC3,-0.71,–
Cc1ccc(NC(=S)NC(NC(=O)Cc2cccc3ccccc23)C(Cl)(Cl)Cl)cc1 (stereo not given),-8.05,–
Cc1ccc(S(=O)(=O)n2cnc3ccccc32)c(C)c1,-22.7,–
O=C(N1CCOCC1)N(Cc1ccccc1)c1ccccn1,-18.7,–
COC(=O)[C@@]1(Cc2ccc(OC)cc2)[C@H]2c3cc(C(=O)N4CCCC4)n(Cc4ccc(OC(F)(F)F)cc4)c3C[C@H]2CN1C(=O)c1ccccc1,–,18.4 µM (active)
COc1ccc(-c2nc3cc([N+](=O)[O-])ccc3o2)cc1OC,-5.45,–
O=C1C=C(NCCNc2c(F)c(F)c(CO)c(F)c2F)CCC1,-8.45,–
CCCc1cc(C(=O)Nc2ccc(C(=O)OC)cc2)cs1,6.02,–
COc1ccccc1CNC(=O)c1ccc(CS(=O)(=O)c2ccccc2)o1,-26.6,–
O=C(NCC(=O)N1CCC2(CC1)NCCc1[nH]cnc12)c1ccc(Br)cc1,15.7,–
COC(=O)c1ccc(NCc2cc(O)ccc2O)cc1,–,4.61 µM (active)
Cc1cc(C)cc(N(CC(=O)NC2CCCC2)C(=O)CCC(=O)Nc2nccs2)c1,-15.3,–
Cc1[nH]c(N)nc(=S)c1CCCNc1ccccc1,–,16.4 µM (active)
COc1ccc(CC(=O)NC2CCSc3ccccc32)cc1OC (stereo not given),-6.31,–

Structure (SMILES),"activity change, negative = growth inhibition [%]",Potency
CC1CN(S(=O)(=O)c2cccc(C(F)(F)F)c2)CN1C(=O)N1CCOCC1 (stereo not given),1.17,–
COc1ccc2c(Cl)c(C(=O)NCc3ccco3)sc2c1,-25.1,–
Cc1cc(=O)oc2ccc(OCC(=O)O)cc12,14.6,–
CC(C)CCC(=O)Nc1cc(S(=O)(=O)N2CCOCC2)ccc1N1CCCC1,6.5,–
COc1ccc(Nc2ccc([N+](=O)[O-])cn2)cn1,-0.0035,–
CC(C)N(C(=O)COC(=O)c1ccccc1C(=O)N1CCN(c2ccc(F)cc2)CC1)C(C)C,-23.6,–
CC(C)c1nc(CNC(=O)CC2C(=O)NCCN2Cc2cccc(F)c2F)cs1 (stereo not given),-8.46,–
COC(=O)c1ccc(NC(=O)CSc2nnc(CNc3ccc(OC)cc3)n2C)cc1,-4.03,–
COc1ccc(C(=O)NC2CC2)cc1OC1CCN(Cc2cnn(C)c2)CC1,4.43,–
Cc1ccc(N2NC(=O)/C(=C/C=C/c3ccco3)C2=O)cc1C,-19.4,–
CCOc1ccccc1NC(=O)C1=C(C)Nc2ncnn2C1c1ccc(NC(C)=O)cc1 (stereo not given),-21,–
COC(=O)C1=C(C(=O)OC)C2(OC1c1ccc(Br)cc1)C(=O)c1ccccc1C2=O (stereo not given),9.73,–
OC[C@@H]1CN(Cc2ccc(-c3ccccc3)cc2)C[C@H](n2cnc3c(NC4CCCC4)ncnc32)O1,–,1.3 µM (active)
O=C(CN1C(=O)CCC1=O)Nc1ccc(S(=O)(=O)N2CCOCC2)cc1,-2.37,–
CN(C)c1ccc(C(CC(=O)O)C(=O)O)cc1 (stereo not given),3.38,–
COc1cccc(CNC(=O)C(NS(=O)(=O)c2ccc3nc(C)sc3c2)C(C)C)c1 (stereo not given),-22.3,–
Cc1ccc(C(=O)OCC(=O)N2CCCCCC2)cc1S(=O)(=O)N1CCOCC1,4.19,–
COc1ccc(CCNC(=O)c2ccc(-n3c(C)cc4c3CCCC4)cc2)cc1OC,–,18.4 µM (active)
Cc1ccc(S(=O)(=O)NCC(=O)N2CCN(c3ccccn3)CC2)cc1,1.99,–
COc1ccc(-c2nnc(SC(=O)N3c4ccccc4Sc4ccccc43)o2)cc1,–,7.94 µM (active)
CCNC(=O)C1(C)CCCN(C(=O)c2c(C)noc2C)C1 (stereo not given),-13.2,–
